# In the supplement of paper PMC7695840:
# Where a name gives a salt, the structure may show the parent alone.
# Tested on: Staphylococcus aureus MW2 delta-mecA (mecA-)
# Assay: normalized GFP fluorescence (growth of mecA- strain) (fraction of control range); higher = more growth of mecA- strain
# Settings: compound concentration: 150 uM; cefoxitin: subinhibitory; fluorescent label: GFP
# Outline: (§1)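 Fluorescence from DsRed (540/590) and GFP (485/520) was recorded after 20 h of static growth at 37 °C and 90% humidity. The wells held a 1:1 mix of pre-induced S. aureus MW2 cells, gene-bearing with DsRed and gene-deleted with GFP, in LB with a daily-set subinhibitory antibiotic dose, dispensed at 5 µL/well onto 150 μM compound (1.5% DMSO) in 1536-well plates, single replicate. Each channel was scaled per plate between single-strain control medians, excluding plates with high untreated ratios and rows with DsRed/GFP >10.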
row,Structure (SMILES),normalized GFP fluorescence
1,CCCc1cc(C(N)=S)ccn1 [Protionamide (Prothionamide)],0.749
2,CCN[C@H]1CN(CCCOC)S(=O)(=O)c2sc(S(N)(=O)=O)cc21,0.268
3,C[C@]12C=CC(=O)C=C1CC[C@@H]1[C@@H]2C(=O)C[C@@]2(C)[C@H]1CC[C@]2(O)C(=O)CO,0.371
4,CN1CC(=O)N2[C@H](c3ccc4c(c3)OCO4)c3[nH]c4ccccc4c3C[C@@H]2C1=O,0.112
5,CN(C)CCOC(=O)C(c1ccccc1)C1(O)CCCC1 (stereo not drawn),0.34
6,Nc1nc(F)nc2c1ncn2[C@@H]1O[C@H](COP(=O)(O)O)[C@@H](O)[C@@H]1O,0.362
7,CC(=O)c1ccc2c(c1)N(CCCN(C)C)c1ccccc1S2,0.165
8,OC(Cn1cncn1)(Cn1cncn1)c1ccc(F)cc1F,0.417
9,Nc1nc(=O)n([C@@H]2CS[C@H](CO)O2)cc1F [Emtricitabine],0.4
10,COCCOC(=O)C1=C(C)NC(C)=C(C(=O)OC(C)C)C1c1cccc([N+](=O)[O-])c1 (stereo not drawn),0.032
11,COc1cc2nc(N3CCN(C(=O)C4CCCO4)CC3)nc(N)c2cc1OC (stereo not drawn) [Terazosin HCl (Hytrin)],0.321
12,"CC(C)(C)C(=O)OCOP(=O)(COCCn1cnc2c(N)ncnc21)OCOC(=O)C(C)(C)C [Adefovir Dipivoxil (Preveon, Hepsera)]",0.38
13,Cc1ccccc1OCC(O)CO (stereo not drawn),0.392
14,CC(C)(C)NCC(O)c1cc(O)cc(O)c1 (stereo not drawn),0.587
15,N[C@@H](Cc1ccc(O)c(O)c1)C(=O)O,0.506
16,CCN(CC)Cc1cc(Nc2ccnc3cc(Cl)ccc23)ccc1O,0.205
17,N#Cc1ccc2[nH]cc(CCCCN3CCN(c4ccc5oc(C(N)=O)cc5c4)CC3)c2c1,0.0415
18,O=C(C1CCCCC1)N1CC(=O)N2CCc3ccccc3C2C1 (stereo not drawn),0.421
19,C[C@@H](c1ncncc1F)[C@](O)(Cn1cncn1)c1ccc(F)cc1F,0.309
20,CN1CCN(CC(=O)N2c3ccccc3C(=O)Nc3cccnc32)CC1,0.28

row,Structure (SMILES),normalized GFP fluorescence
1,CC(=O)[C@H]1CC[C@H]2[C@@H]3C=CC4=CC(=O)CC[C@@]4(C)[C@@H]3CC[C@]12C,0.56
2,COc1ccc(-c2cc(=O)c3c(O)cc(O[C@@H]4O[C@H](CO[C@@H]5O[C@@H](C)[C@H](O)[C@@H](O)[C@H]5O)[C@@H](O)[C@H](O)[C@H]4O)cc3o2)cc1O [Diosmin],0.55
3,CCCCOc1ccc(CC(=O)NO)cc1 [Bufexamac],0.312
4,CC(=O)OCC(=O)[C@@]12N=C(C)O[C@@H]1C[C@H]1[C@@H]3CCC4=CC(=O)C=C[C@]4(C)[C@H]3[C@@H](O)C[C@@]12C,0.231
5,CC1=NN(c2ccc(C)c(C)c2)C(=O)/C1=N\Nc1cccc(-c2cccc(C(=O)O)c2)c1O,-0.0259
6,CCN[C@@H]1C[C@H](N)[C@@H](O[C@H]2OC(CN)=CC[C@H]2N)[C@H](O)[C@H]1O[C@H]1OC[C@](C)(O)[C@H](NC)[C@H]1O,0.695
7,N#Cc1ccc(C(c2ccc(C#N)cc2)n2cncn2)cc1,0.628
8,CCCNC(=O)NS(=O)(=O)c1ccc(Cl)cc1,0.221
9,CC(=O)S[C@@H]1CC2=CC(=O)CC[C@]2(C)[C@H]2CC[C@@]3(C)[C@@H](CC[C@@]34CCC(=O)O4)[C@H]12,0.734
10,O=C(NC(Cc1cc(=O)[nH]c2ccccc12)C(=O)O)c1ccc(Cl)cc1 (stereo not drawn) [Rebamipide],0.175
11,Clc1cccc(Cl)c1NC1=NCCN1,0.205
12,CN1CCCN=C1COC(=O)C(O)(c1ccccc1)C1CCCCC1 (stereo not drawn),0.399
13,CC(=O)Oc1ccccc1C(=O)O [Aspirin (Acetylsalicylic acid)],0.393
14,COC(=O)C1=C(C)NC(C)=C(C(=O)OCCN(C)Cc2ccccc2)C1c1cccc([N+](=O)[O-])c1 (stereo not drawn),-0.00636
15,CCc1c2c(nc3ccc(OC(=O)N4CCC(N5CCCCC5)CC4)cc13)-c1cc3c(c(=O)n1C2)COC(=O)[C@]3(O)CC,0.461
16,O=C(CCBr)N1CCN(C(=O)CCBr)CC1,0.631
17,NS(=O)(=O)c1cc2c(cc1Cl)NCNS2(=O)=O,0.562
18,C[C@@H]1CCN(C(=O)CC#N)C[C@@H]1N(C)c1ncnc2[nH]ccc12,0.325
19,COc1ccc2cc([C@H](C)C(=O)O)ccc2c1 [Naproxen (Aleve)],0.0134

# Tested on: Staphylococcus aureus MW2 (mecA+)
# Assay: normalized DsRed fluorescence (growth of mecA+ strain) (fraction of control range); higher = more growth of mecA+ strain
# Settings: compound concentration: 150 uM; cefoxitin: subinhibitory; fluorescent label: DsRed
# Outline: as §1
row,Structure (SMILES),normalized DsRed fluorescence
1,CCCc1cc(C(N)=S)ccn1 [Protionamide (Prothionamide)],0.698
2,CCN[C@H]1CN(CCCOC)S(=O)(=O)c2sc(S(N)(=O)=O)cc21,0.875
3,C[C@]12C=CC(=O)C=C1CC[C@@H]1[C@@H]2C(=O)C[C@@]2(C)[C@H]1CC[C@]2(O)C(=O)CO,0.647
4,CN1CC(=O)N2[C@H](c3ccc4c(c3)OCO4)c3[nH]c4ccccc4c3C[C@@H]2C1=O,0.636
5,CN(C)CCOC(=O)C(c1ccccc1)C1(O)CCCC1 (stereo not drawn),0.757
6,Nc1nc(F)nc2c1ncn2[C@@H]1O[C@H](COP(=O)(O)O)[C@@H](O)[C@@H]1O,0.656
7,CC(=O)c1ccc2c(c1)N(CCCN(C)C)c1ccccc1S2,1.27
8,OC(Cn1cncn1)(Cn1cncn1)c1ccc(F)cc1F,0.746
9,Nc1nc(=O)n([C@@H]2CS[C@H](CO)O2)cc1F [Emtricitabine],0.622
10,COCCOC(=O)C1=C(C)NC(C)=C(C(=O)OC(C)C)C1c1cccc([N+](=O)[O-])c1 (stereo not drawn),0.85
11,COc1cc2nc(N3CCN(C(=O)C4CCCO4)CC3)nc(N)c2cc1OC (stereo not drawn) [Terazosin HCl (Hytrin)],0.745
12,"CC(C)(C)C(=O)OCOP(=O)(COCCn1cnc2c(N)ncnc21)OCOC(=O)C(C)(C)C [Adefovir Dipivoxil (Preveon, Hepsera)]",0.712
13,Cc1ccccc1OCC(O)CO (stereo not drawn),0.853
14,CC(C)(C)NCC(O)c1cc(O)cc(O)c1 (stereo not drawn),0.611
15,N[C@@H](Cc1ccc(O)c(O)c1)C(=O)O,0.611
16,CCN(CC)Cc1cc(Nc2ccnc3cc(Cl)ccc23)ccc1O,0.684
17,N#Cc1ccc2[nH]cc(CCCCN3CCN(c4ccc5oc(C(N)=O)cc5c4)CC3)c2c1,0.987
18,O=C(C1CCCCC1)N1CC(=O)N2CCc3ccccc3C2C1 (stereo not drawn),0.542
19,C[C@@H](c1ncncc1F)[C@](O)(Cn1cncn1)c1ccc(F)cc1F,0.766
20,CN1CCN(CC(=O)N2c3ccccc3C(=O)Nc3cccnc32)CC1,0.759

row,Structure (SMILES),normalized DsRed fluorescence
1,CC(=O)[C@H]1CC[C@H]2[C@@H]3C=CC4=CC(=O)CC[C@@]4(C)[C@@H]3CC[C@]12C,0.456
2,COc1ccc(-c2cc(=O)c3c(O)cc(O[C@@H]4O[C@H](CO[C@@H]5O[C@@H](C)[C@H](O)[C@@H](O)[C@H]5O)[C@@H](O)[C@H](O)[C@H]4O)cc3o2)cc1O [Diosmin],1.27
3,CCCCOc1ccc(CC(=O)NO)cc1 [Bufexamac],0.828
4,CC(=O)OCC(=O)[C@@]12N=C(C)O[C@@H]1C[C@H]1[C@@H]3CCC4=CC(=O)C=C[C@]4(C)[C@H]3[C@@H](O)C[C@@]12C,0.567
5,CC1=NN(c2ccc(C)c(C)c2)C(=O)/C1=N\Nc1cccc(-c2cccc(C(=O)O)c2)c1O,0.021
6,CCN[C@@H]1C[C@H](N)[C@@H](O[C@H]2OC(CN)=CC[C@H]2N)[C@H](O)[C@H]1O[C@H]1OC[C@](C)(O)[C@H](NC)[C@H]1O,0.952
7,N#Cc1ccc(C(c2ccc(C#N)cc2)n2cncn2)cc1,0.758
8,CCCNC(=O)NS(=O)(=O)c1ccc(Cl)cc1,0.489
9,CC(=O)S[C@@H]1CC2=CC(=O)CC[C@]2(C)[C@H]2CC[C@@]3(C)[C@@H](CC[C@@]34CCC(=O)O4)[C@H]12,0.584
10,O=C(NC(Cc1cc(=O)[nH]c2ccccc12)C(=O)O)c1ccc(Cl)cc1 (stereo not drawn) [Rebamipide],0.942
11,Clc1cccc(Cl)c1NC1=NCCN1,0.663
12,CN1CCCN=C1COC(=O)C(O)(c1ccccc1)C1CCCCC1 (stereo not drawn),0.63
13,CC(=O)Oc1ccccc1C(=O)O [Aspirin (Acetylsalicylic acid)],0.803
14,COC(=O)C1=C(C)NC(C)=C(C(=O)OCCN(C)Cc2ccccc2)C1c1cccc([N+](=O)[O-])c1 (stereo not drawn),1.02
15,CCc1c2c(nc3ccc(OC(=O)N4CCC(N5CCCCC5)CC4)cc13)-c1cc3c(c(=O)n1C2)COC(=O)[C@]3(O)CC,0.626
16,O=C(CCBr)N1CCN(C(=O)CCBr)CC1,0.794
17,NS(=O)(=O)c1cc2c(cc1Cl)NCNS2(=O)=O,0.865
18,C[C@@H]1CCN(C(=O)CC#N)C[C@@H]1N(C)c1ncnc2[nH]ccc12,0.9
19,COc1ccc2cc([C@H](C)C(=O)O)ccc2c1 [Naproxen (Aleve)],0.825
